Paper PMC4336329 (PLoS ONE, 2015)
Hit rate of the full screen: of about 310,000 compounds, about 14,000 (4.5%) showed an effect of 50% or more. The effect is printed as a negative number. The list comes from a sample in which strong results are over-represented; it also holds similar structures and randomly drawn compounds.

target: human ether-à-go-go-related gene (hERG) potassium channel (human, UniProt Q12809); test: primary screen, population patch clamp on CHO cells stably expressing hERG; higher = less effect of the substance
Sequence (Q12809 whole entry, looked up): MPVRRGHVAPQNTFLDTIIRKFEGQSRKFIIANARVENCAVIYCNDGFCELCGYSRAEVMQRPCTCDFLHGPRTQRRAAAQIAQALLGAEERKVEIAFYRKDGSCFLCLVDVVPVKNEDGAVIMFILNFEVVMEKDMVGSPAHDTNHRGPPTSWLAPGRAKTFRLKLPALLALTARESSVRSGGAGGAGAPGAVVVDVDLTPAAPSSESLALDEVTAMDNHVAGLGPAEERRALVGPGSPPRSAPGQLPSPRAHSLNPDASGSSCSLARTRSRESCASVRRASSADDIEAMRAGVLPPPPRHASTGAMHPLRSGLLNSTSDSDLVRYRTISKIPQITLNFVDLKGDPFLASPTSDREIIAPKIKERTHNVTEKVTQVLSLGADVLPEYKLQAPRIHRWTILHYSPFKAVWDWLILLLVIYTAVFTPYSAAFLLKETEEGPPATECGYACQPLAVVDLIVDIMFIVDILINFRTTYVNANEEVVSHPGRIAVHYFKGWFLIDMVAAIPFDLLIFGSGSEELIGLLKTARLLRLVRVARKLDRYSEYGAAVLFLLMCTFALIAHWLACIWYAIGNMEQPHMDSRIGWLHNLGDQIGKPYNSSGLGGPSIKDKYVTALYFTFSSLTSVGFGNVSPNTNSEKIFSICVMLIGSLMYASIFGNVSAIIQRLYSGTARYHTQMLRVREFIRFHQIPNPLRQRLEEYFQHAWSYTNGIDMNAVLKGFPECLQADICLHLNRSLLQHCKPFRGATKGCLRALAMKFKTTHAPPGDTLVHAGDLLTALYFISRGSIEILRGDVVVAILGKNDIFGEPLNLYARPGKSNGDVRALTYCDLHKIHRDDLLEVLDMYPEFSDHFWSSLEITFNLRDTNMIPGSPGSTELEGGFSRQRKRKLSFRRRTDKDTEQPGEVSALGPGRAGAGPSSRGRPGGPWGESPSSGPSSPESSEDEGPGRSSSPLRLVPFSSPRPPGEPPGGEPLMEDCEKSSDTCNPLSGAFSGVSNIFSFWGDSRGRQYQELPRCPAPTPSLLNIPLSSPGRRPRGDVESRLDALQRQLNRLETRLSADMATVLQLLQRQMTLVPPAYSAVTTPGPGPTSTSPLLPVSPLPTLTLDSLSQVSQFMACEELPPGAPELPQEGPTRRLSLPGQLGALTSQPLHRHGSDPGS
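Note: peak tail current of the secondary pulse compared with the same well before compound.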

Row | Compound | hERG current change (%, negative = inhibition) at 10uM
1 | Cc1cc(=O)oc2ccc(OCc3ccccc3)cc12 | 5.11%
2 | Cn1c(Cn2c(=O)sc3ccccc32)nnc1SCc1ccc(F)cc1 | -21.6%
3 | COc1ccccc1CCN1CCCC(CN(C)C(=O)c2ccoc2)C1 (stereo not drawn) | -51.2%
4 | COc1cc2c(cc1OC)-c1c3c(cc4c1[C@@H](C2)N(C)CC4)OCO3 | -31.7%
5 | O=C(N/N=C/c1ccccn1)c1cccc(NC(=O)c2ccccc2Cl)c1 | -4.9%
6 | Cc1ccc(CN2C(=O)CCC2C(=O)NCc2ccc3c(c2)OCO3)cc1 (stereo not drawn) | -17.4%
7 | CC(C)CCNC(=O)Cn1c(=O)oc2cc(S(=O)(=O)N3CC(C)CC(C)C3)ccc21 (stereo not drawn) | 13.3%
8 | Cc1cc(=O)[nH]c(SCC(=O)NCCOc2ccccc2)n1 | 1.39%
9 | Cl.Nc1c2c(nc3ccccc13)CCCC2 | -39.7%
10 | CCn1nc(C)c(Br)c1-c1nc(-c2cccc(C)c2)no1 | 19.1%
11 | O=C(O)c1cc2ccc3ccccc3c2[nH]1 | 1.56%
12 | Clc1ccc(CO/N=C/c2cccs2)cc1 | 12.4%
13 | CCCn1c(=O)c(C(=O)NNC(=O)c2cccc([N+](=O)[O-])c2)c(O)c2ccccc21 | -21.7%
14 | CC(=O)N(Cc1cccnc1)c1cccc(-c2nc3ccccc3s2)c1 | -51.1%
15 | COc1cccc(C(=O)N/N=C/c2ccc(OC3CSC3)cc2)c1 | 5.4%
16 | COc1cc(C)c(/C=C(\C#N)C(=O)Nc2ccc(C)cc2)cc1C(C)C | 11.1%
17 | CS(=O)(=O)c1cccc(C(=O)NCc2ccccc2)c1 | -0.394%
18 | Cc1nn(C)cc1CN1CCCC(C(=O)c2ccc(-c3ccccc3)c(F)c2)C1 (stereo not drawn) | -15.3%
19 | COc1ccc(-c2cc(CNS(=O)(=O)c3cc(OC)ccc3OC)on2)cc1 | 6.1%
20 | CN1CCN(CCCNC(=O)c2cc3c(=O)oc4ccccc4c3s2)CC1 | -14.2%
21 | Cc1cc(C(F)F)n2ncc(C(=O)NCCc3ccccc3Cl)c2n1 | -56.7%
22 | COc1ccc(NC(=O)Cc2nnc(SCC(=O)NC3CCCC3)n2C)cc1 | 15.3%
23 | CCCCOC(=O)c1ccc(NC(=O)CSCc2n[nH]c(=O)[nH]2)cc1 | 1.91%
24 | O=C(NCCCN1CCOCC1)c1cccc(S(=O)(=O)N2CCOCC2)c1 | 8.97%
25 | CCOc1ccc(NC(=O)CCNC(=O)c2ccco2)cc1 | 6.08%

Row | Compound | hERG current change (%, negative = inhibition) at 10uM
26 | Cc1ccccc1NC(=O)CN1CCN(Cc2ccccc2)CC1 | -36.1%
27 | O=C(CCn1c(=O)[nH]c2ccccc2c1=O)Nc1ccccc1 | 16.4%
28 | CCOC(=O)c1sc(NC(=O)c2ccco2)nc1C | 13.3%
29 | O=[N+]([O-])c1cc(S(=O)(=O)NCCc2ccccn2)ccc1Cl | -21.8%
30 | O=C1CC2(CCN(C(=O)C3CC(=O)N(c4ccc(F)cc4)C3)CC2)Oc2ccccc21 (stereo not drawn) | -78.7%
31 | CCOc1cc(/C=N/NC(=O)CN2CCCCC2)ccc1OCc1ccccc1 | -59.9%
32 | COc1cc(CNCCc2c[nH]c3ccccc23)ccc1OCc1ccccc1F.Cl | -52%
33 | CCOc1ccc2nc(NCCNC(=O)CC)c(C#N)cc2c1 | -12%
34 | CCC1=Nc2cc(C(=O)NCCN3CCOCC3)ccc2Sc2ccccc21 | -15.3%
35 | CCOC(=O)c1ccccc1NC(=O)c1cccc([N+](=O)[O-])c1 | 12.5%
36 | O=C(CN1CCOCC1)Nc1ccccc1NC(=O)C1CCN(c2ncccn2)CC1 | 9.55%
37 | O=C(CN1CCCCC1)N/N=C/c1ccccc1OCc1ccccc1 | -30.2%
38 | NS(=O)(=O)c1ccc(NC(=O)c2ccc3c(c2)OCO3)cc1 | 11.3%
39 | Cc1ccc(/C=C/C(=O)OCC(=O)NC(=O)NCc2ccco2)cc1 | 18.7%
40 | COc1cccc(C(=O)NC(=S)N2CCN(c3ccc(C(F)(F)F)cc3[N+](=O)[O-])CC2)c1 | 1.6%
41 | O=C(COc1ccccc1)N1CCN(C2CCCC2)CC1.O=C(O)C(=O)O | -13.2%
42 | O=C(c1ccc(CN2CCOCC2)cc1)N1CCC(Cc2ccccc2)CC1 | -3.35%
43 | CCCSc1cc(N2CCN(C)CC2)nc(-c2ccc(OC)cc2)n1.Cl | -29.2%
44 | COC(=O)c1ccc(N2CCOCC2)c(F)c1 | 9.09%
45 | Cc1ccc(S(=O)(=O)N2CCN(C(=O)CN3C(=O)NC4(CCCCC4)C3=O)CC2)c(C)c1 | 1.52%
46 | CCCNC(=O)N1CCC(c2nc3ccccc3s2)CC1 | -16.8%
47 | CC(NC(=O)c1ccccc1OC(F)F)c1ccc(-n2ccnc2)cc1 (stereo not drawn) | -55%
48 | COc1cc(NC(=O)CCc2nnc3ccc(N4CCCC4)nn23)cc(OC)c1OC | 6.49%
49 | CCOC(=O)c1cnc(SC)nc1Oc1cccc(NS(=O)(=O)c2ccc(F)cc2)c1 | -71.2%
50 | COC(=O)c1cc2c(N)c(C(=O)c3ccc(Cl)cc3)sc2nc1C(OC)OC | -69.6%

Row | Compound | hERG current change (%, negative = inhibition) at 10uM
51 | CCNC(=S)N1CCN(CC(=O)Nc2ccc(Br)cc2)CC1 | -61.4%
52 | COc1ccc(Cl)cc1NC(=O)NCC1CCN(Cc2ccccc2F)CC1 | -37.7%
53 | OC(CNCCNc1ncccc1C(F)(F)F)COc1ccc(F)cc1 (stereo not drawn) | -72%
54 | Cc1ccc(CNS(=O)(=O)CCNC(=O)c2ccccc2)cc1 | -33.5%
55 | CCOc1ccc(N2C(=O)CC(N3CCN(c4ccccc4F)CC3)C2=O)cc1 (stereo not drawn) | 6.59%
56 | CCCCNC(=O)c1ccccc1Cl | 21.5%
57 | CCOc1cc(C(=O)O/N=C(\N)c2ccc([N+](=O)[O-])cc2)cc(OCC)c1OCC | -16%
58 | CCS(=O)(=O)CCSC(=N)N.Cl | -53.3%
59 | O=C(CN1c2cccc3cccc(c23)S1(=O)=O)Nc1ccccc1 | 24.3%
60 | CN(CC(=O)Nc1cccc(F)c1)C(=O)c1ccc(N2CCCCC2)c([N+](=O)[O-])c1 | -8.94%
61 | CC1c2[nH]c3ccccc3c2CCN1S(C)(=O)=O (stereo not drawn) | 3.54%
62 | COC(=O)c1cc(S(=O)(=O)NCC2CCN(Cc3cc(C)ccc3C)CC2)c[nH]1 | -11%
63 | Cc1ccc2c(CN3CCOCC3)cc(=O)oc2c1C | 0.23%
64 | CN1CCN(c2ccc(S(=O)(=O)N3CCCCC3)cc2NC(=O)COc2ccc(F)cc2)CC1 | -75.2%
65 | O=C1c2cccnc2C(Nc2ccc(S(=O)(=O)N3CCCCCC3)cc2)N1Cc1ccccc1 (stereo not drawn) | -9.79%
66 | Cc1cc(C)cc(OCC(=O)NNC(=O)c2cc(C)[nH]n2)c1 | 13.9%
67 | CCOC(=O)c1ccc(N=Cc2nc3ccccc3n2C)cc1 | 7.61%
68 | Cc1cc(C)cc(C(=O)N(CCc2ccccc2)C2CC3CCC(C2)N3C)c1.Cl (stereo not drawn) | -56.5%
69 | Cc1[nH]c(C)c2c(=O)n(-c3ccccc3)ncc12 | 10.2%
70 | CCc1ccccc1NS(=O)(=O)c1cc(C)ccc1OC | -5.89%
71 | CC(=O)N1CCC(N(CCN2CCOCC2)C(=S)Nc2cccc(C)c2)CC1 | 0.988%
72 | CCN(CC)S(=O)(=O)c1cccc(C(=O)Nc2ccccc2)c1 | -28%
73 | CC(C)Cc1ccc(CN2CCCC(NC(=O)c3ccoc3)C2)cc1 (stereo not drawn) | -70.9%
74 | O=C(CN1CCN(C(=O)c2cccc(F)c2)CC1)Nc1ccccc1F | -70.1%
75 | NC(=O)N/N=C/c1cn(-c2ccccc2)nc1-c1cccs1 | -38.8%

Row | Compound | hERG current change (%, negative = inhibition) at 10uM
76 | CC(=O)Nc1ccc(S(=O)(=O)N(CC(=O)Nc2cc(C)on2)Cc2ccc(F)cc2)cc1 | -11.5%
77 | CCN(C(=O)C1=COCCO1)c1nc2c(C)cccc2s1 | -17.2%
78 | CCOC(=O)C1(CC2CC2)CCN(S(=O)(=O)/C=C/c2ccccc2)CC1 | -18.4%
79 | CCCCN(C(=O)c1ccc(S(=O)(=O)N2CCC(C)CC2)cc1)C1CCS(=O)(=O)C1 (stereo not drawn) | -53.2%
80 | O=C(NCc1ccc(N2CCCC2=O)cc1)c1cccc(Cl)c1 | 1.27%
81 | COc1cc2ccccc2cc1C(=O)Nc1nnc(-c2ccncc2)o1 | -52.3%
82 | Cc1noc(C)c1CSCC(=O)Nc1ccc(S(C)(=O)=O)cc1 | 15.2%
83 | CCn1c(SCC(=O)Nc2cc(C)on2)nc2c(c1=O)SC(C)C2 (stereo not drawn) | -4.2%
84 | S=C1SCN(Cc2cccnc2)CN1Cc1ccccc1 | -54.7%
85 | CC1CCN(CCC(=O)Nc2ccccc2)CC1 | -10.1%
86 | CCc1nccn1CCC(=O)NC1CC(C)(C)Cc2c1cnn2-c1ccc(OC)cc1 (stereo not drawn) | -16.2%
87 | N#Cc1ccc(Oc2cccc3cccnc23)c([N+](=O)[O-])c1 | -79.1%
88 | O=C(NCCCN1CCOCC1)C1CCN(S(=O)(=O)c2cccc(C(F)(F)F)c2)CC1 | -9.45%
89 | COc1cccc(Nc2ncnc3sc(C)cc23)c1.Cl | -8.64%
90 | COc1ccc(COC(=O)c2c(C)nn(-c3ccccc3)c2Cl)cc1 | 4.32%
91 | O=C(OCCN1CCN(C2=NS(=O)(=O)c3ccccc32)CC1)c1ccccc1F | -16.9%
92 | COc1ccc(-c2nc(S(=O)(=O)c3ccc(C)cc3)c(N3CCCC3)o2)cc1 | 17.2%
93 | C[C@H]1CN=C(N(C)C)N1CCc1ccc(F)cc1 | -12.4%
94 | Cc1ccc(-c2nc3cnccn3c2Nc2ccc3c(c2)OCO3)o1 | -52.7%
95 | Cn1c(SCc2ccc([N+](=O)[O-])cc2)nnc1-c1ccncc1 | -52%
96 | Cc1ccc2cc(C#N)c(N3CCN(C(=O)c4cccs4)CC3)nc2c1 | -34.2%
97 | CCOc1cccc(CN2CCCC(C(=O)Nc3ccc(-c4ccn[nH]4)cc3)C2)c1O (stereo not drawn) | -29.5%
98 | CCN(CC)S(=O)(=O)c1ccc(OC)c(NC(=O)CC2CCCC2)c1 | -10.8%
99 | O=C(Nc1ccc(F)cc1F)C1CCN(C(=O)c2ccc(Br)cc2)CC1 | -30.2%
